# In the supplement of paper PMC4466140:
# Assays:
# Assay in all cases: SPOT peptide array binding signal intensity (averaged, normalized) (arbitrary units (background-subtracted, floor 0; scale differs between SH3 domains)); higher = stronger binding of the SH3 domain to the peptide
# [1] = biological target: ScBbc1
# In short: (§1)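 Spot intensities were captured after detection with anti-GST antibody, an HRP-linked anti-mouse secondary and luminol, and quantified with Genespotter. The probes were GST-fused SH3 domains from four yeast species, produced in E. coli BL21(DE3), purified on glutathione Sepharose and incubated at 10 μg/ml overnight at 4°C on cellulose-bound synthetic 15-mer peptides with cysteines replaced by serines. Binding signal is the normalized, background-subtracted spot intensity averaged over replicates, and its arbitrary units differ between domains.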
# [2] = biological target: ScBem1-D1
# In short: as §1
# [3] = biological target: ScBzz1-D1
# In short: as §1
# [4] = biological target: ScBzz1-D2
# In short: as §1
# [5] = biological target: ScCyk3
# In short: as §1
# [6] = biological target: ScFus1
# In short: as §1
# [7] = biological target: ScHof1
# In short: as §1
# [8] = biological target: ScHse1
# In short: as §1
# [9] = biological target: ScLsb1
# In short: as §1
# [10] = biological target: ScLsb2
# In short: as §1
# [11] = biological target: ScLsb3
# In short: as §1
# [12] = biological target: ScLsb4
# In short: as §1
# [13] = biological target: ScMyo3
# In short: as §1
# [14] = biological target: ScMyo5
# In short: as §1
# [15] = biological target: ScNbp2
# In short: as §1
# [16] = biological target: ScPex13
# In short: as §1
# [17] = biological target: ScRvs167
# In short: as §1
# [18] = biological target: ScSho1
# In short: as §1
# [19] = biological target: ScSla1-D1-D2
# In short: as §1
# [20] = biological target: ScSla1-D3
# In short: as §1
# [21] = biological target: SpAbp1-D1
# In short: as §1
# [22] = biological target: SpBbc1
# In short: as §1
# [23] = biological target: SpBzz1-D1
# In short: as §1
# [24] = biological target: SpBzz1-D2
# In short: as §1
# [25] = biological target: SpCyk3
# In short: as §1
# [26] = biological target: SpHof1
# In short: as §1
# [27] = biological target: SpHof1-2
# In short: as §1
# [28] = biological target: SpHof1-3
# In short: as §1
# [29] = biological target: SpHse1
# In short: as §1
# [30] = biological target: SpLsb1
# In short: as §1
# [31] = biological target: SpLsb4
# In short: as §1
# [32] = biological target: SpMyo1
# In short: as §1
# [33] = biological target: SpNbp2
# In short: as §1
# [34] = biological target: SpPex13
# In short: as §1
# [35] = biological target: SpRvs167
# In short: as §1
# [36] = biological target: SpSla1-D1-D2
# In short: as §1
# [37] = biological target: SpSla1-D3
# In short: as §1
binder,measurement,setting,value
VQQDSLPKLPFRSWG,SPOT peptide array binding signal intensity,[1],3.75
same,SPOT peptide array binding signal intensity,[2],0.5
same,SPOT peptide array binding signal intensity,[3],≤ 0
same,SPOT peptide array binding signal intensity,[4],8
same,SPOT peptide array binding signal intensity,[5],2
same,SPOT peptide array binding signal intensity,[6],≤ 0
same,SPOT peptide array binding signal intensity,[7],178
same,SPOT peptide array binding signal intensity,[8],25
same,SPOT peptide array binding signal intensity,[9],85.5
same,SPOT peptide array binding signal intensity,[10],38.5
same,SPOT peptide array binding signal intensity,[11],5130
same,SPOT peptide array binding signal intensity,[12],3050
same,SPOT peptide array binding signal intensity,[13],≤ 0
same,SPOT peptide array binding signal intensity,[14],≤ 0
same,SPOT peptide array binding signal intensity,[15],≤ 0
same,SPOT peptide array binding signal intensity,[16],2500
same,SPOT peptide array binding signal intensity,[17],2720
same,SPOT peptide array binding signal intensity,[18],300
same,SPOT peptide array binding signal intensity,[19],3.5
same,SPOT peptide array binding signal intensity,[20],≤ 0
same,SPOT peptide array binding signal intensity,[21],25
same,SPOT peptide array binding signal intensity,[22],5.25
same,SPOT peptide array binding signal intensity,[23],275
same,SPOT peptide array binding signal intensity,[24],1
same,SPOT peptide array binding signal intensity,[25],15.5
same,SPOT peptide array binding signal intensity,[26],11.2
same,SPOT peptide array binding signal intensity,[27],258
same,SPOT peptide array binding signal intensity,[28],865
same,SPOT peptide array binding signal intensity,[29],77.5
same,SPOT peptide array binding signal intensity,[30],3.5
same,SPOT peptide array binding signal intensity,[31],6040
same,SPOT peptide array binding signal intensity,[32],≤ 0
same,SPOT peptide array binding signal intensity,[33],1
same,SPOT peptide array binding signal intensity,[34],5
same,SPOT peptide array binding signal intensity,[35],2610
same,SPOT peptide array binding signal intensity,[36],3.5
same,SPOT peptide array binding signal intensity,[37],≤ 0
